# Screen size: about 2,400 compounds; about 750 (31%) were called active. The list shows a part of the results. A number with no mark means an inactive call.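 Rule for the calls: active = median signal gain over dofetilide-blocked control wells reaching their mean plus 3 SD, so readout 1 at least 0; inactive = the rest.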
# Molecular target: Voltage-gated inwardly rectifying potassium channel KCNH2 (Homo sapiens) (UniProt Q12809)
# Experiment: hERG protection against dofetilide inhibition, confirmation, cell-based, thallium flux, duplicate retest, dofetilide IC70 (AID 1835)
# Conditions: hERG cell line, FluxOR thallium flux, dofetilide-blocked; at 10 µM; active compounds read high
# Sequence of Voltage-gated inwardly rectifying potassium channel KCNH2 (Homo sapiens) (Q12809 whole entry, looked up): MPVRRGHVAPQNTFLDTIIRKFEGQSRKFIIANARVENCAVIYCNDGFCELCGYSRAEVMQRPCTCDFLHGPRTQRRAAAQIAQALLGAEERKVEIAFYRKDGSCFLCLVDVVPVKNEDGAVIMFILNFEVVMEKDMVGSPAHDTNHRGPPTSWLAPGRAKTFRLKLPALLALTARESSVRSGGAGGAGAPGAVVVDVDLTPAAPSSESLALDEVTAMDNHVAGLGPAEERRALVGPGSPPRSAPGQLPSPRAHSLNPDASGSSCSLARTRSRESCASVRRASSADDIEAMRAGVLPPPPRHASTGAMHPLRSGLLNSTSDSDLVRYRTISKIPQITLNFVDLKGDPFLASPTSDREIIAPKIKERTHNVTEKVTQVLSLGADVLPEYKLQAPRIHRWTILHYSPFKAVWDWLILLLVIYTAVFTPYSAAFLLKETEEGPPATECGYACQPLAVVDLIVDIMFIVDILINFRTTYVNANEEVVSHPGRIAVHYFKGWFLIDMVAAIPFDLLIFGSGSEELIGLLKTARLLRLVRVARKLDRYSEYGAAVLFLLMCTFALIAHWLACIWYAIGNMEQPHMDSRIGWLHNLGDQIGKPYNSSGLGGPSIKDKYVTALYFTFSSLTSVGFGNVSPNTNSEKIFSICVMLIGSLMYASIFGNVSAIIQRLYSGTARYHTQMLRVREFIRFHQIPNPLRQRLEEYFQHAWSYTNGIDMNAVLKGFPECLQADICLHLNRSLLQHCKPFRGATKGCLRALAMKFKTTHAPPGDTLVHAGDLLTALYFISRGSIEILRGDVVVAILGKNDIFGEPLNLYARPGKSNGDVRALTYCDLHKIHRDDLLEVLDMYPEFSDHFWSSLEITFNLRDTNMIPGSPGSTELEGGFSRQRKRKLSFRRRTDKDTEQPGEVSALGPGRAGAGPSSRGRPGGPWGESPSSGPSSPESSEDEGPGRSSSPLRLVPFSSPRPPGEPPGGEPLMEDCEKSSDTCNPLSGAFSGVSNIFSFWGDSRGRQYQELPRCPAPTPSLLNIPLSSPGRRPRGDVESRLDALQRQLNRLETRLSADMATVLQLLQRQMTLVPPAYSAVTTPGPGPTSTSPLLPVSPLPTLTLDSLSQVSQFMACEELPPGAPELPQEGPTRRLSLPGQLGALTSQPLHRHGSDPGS
row,Compound,"activity increase over dofetilide control, less the hit threshold"
1,COC(=O)c1sccc1NC(=S)NCc1ccc(Cl)cc1,19% (active)
2,COc1ccc(S(=O)(=O)n2nc(C)c(S(=O)(=O)N3CCOCC3)c2C)cc1OC,-10%
3,CC(C)Oc1c(Cl)cc(CNC(C)(C)CO)cc1Cl,1% (active)
4,Cc1ccc(-c2cc(-c3n[nH]c(=S)o3)c3ccccc3n2)cc1,37% (active)
5,O=C(NNC(=S)Nc1ccccc1)c1cccc(S(=O)(=O)N2CCOCC2)c1,-12%
6,Cc1ccc(CNC(=O)CCc2ccc(S(=O)(=O)NCC(C)C)cc2)cc1,-8%
7,COc1ccc(NC(=O)c2cc(S(=O)(=O)N3CCOCC3)ccc2N2CCOCC2)cc1,-16%
8,CC(C)(C)c1ccc(/C=N/NC(=S)Nc2cccnc2)cc1,-11%
9,O=C(NNC(=S)NC(=O)c1sc2ccccc2c1Cl)c1ccc(Cl)cc1,70% (active)
10,O=C1CC(O)(C(F)(F)F)Oc2c1ccc1ccccc21 (configuration not stated),13% (active)
11,Cc1ccc(NC(=S)NC(=O)c2cncc(Br)c2)cc1Cl,-13%
12,C=CCn1c(=S)[nH]c2sc3c(c2c1=O)CCC3,27% (active)
13,O=C1N2CCSC2=NC1(NS(=O)(=O)c1ccccc1)C(F)(F)F (configuration not stated),5% (active)
14,CCc1nnc(NC(=O)CCC(=O)N2CCN(C3CCCCC3)CC2)s1,-22%
15,COc1ccc(C)cc1S(=O)(=O)NC1CCCCC1,-5%
16,CCOC(=O)c1c(NC(=S)NC)sc2c1CCCC2,42% (active)
17,CC(C)(C)c1csc(NNC(=O)c2ccc(Cl)cc2)n1,-3%
18,Cc1ccccc1NC1=NC(=S)N(c2ccccc2)C12CCCCC2,22% (active)
19,COc1ccc(C(=O)NNC(=O)C(=O)NC2CCCCC2)cc1,5% (active)
20,S=C(NCCc1ccccc1)NCCN1CCOCC1,-10%
21,CCOc1ccc(NC(=O)C2C(C(=O)O)C3(Cl)C(Cl)=C(Cl)C2(Cl)C3(Cl)Cl)cc1 (configuration not stated),-8%
22,O=C(COC(=O)c1cc(NS(=O)(=O)c2cccs2)ccc1O)Nc1cc(Cl)ccc1Cl,-4%
23,O=c1c2cc(Cl)ccc2[nH]c(=S)n1Cc1cccs1,-8%
24,Cc1ccc(S(=O)(=O)N2CCOCC2)cc1NC(=O)CSc1nc2ccccc2c(=O)n1Cc1ccccc1,-5%
25,CN(C)S(=O)(=O)c1cccc(C(=O)Nc2cccnc2)c1,-6%

row,Compound,"activity increase over dofetilide control, less the hit threshold"
1,O=C(C1CC1)N1N=C(c2ccccc2)CC1(O)C(F)(F)C(F)(F)F (configuration not stated),-11%
2,Cc1ccc(O)c(C(=O)CC(=O)c2ccc(Cl)cc2)c1,-2%
3,CC(C)(C)NS(=O)(=O)c1ccc(NC(=O)c2cc(-c3ccccc3)nc3ccccc23)cc1,-11%
4,O=C(Cn1c(=O)c2cccn2c2ccccc21)NCCc1ccc(Cl)cc1,-16%
5,COC(=O)c1c(NS(=O)(=O)Cc2ccccc2)sc2c1CCCC2,31% (active)
6,Cc1nonc1CN(C)C(=O)c1ccc(OC2CCN(Cc3ccccn3)CC2)cc1,3% (active)
7,COc1cc(C(=O)Nc2ccc(O)cc2C(=O)O)ccc1OC(C)=O,1% (active)
8,COCCNC(=O)C(c1ccc(C)o1)N(Cc1ccc(OC)cc1)C(=O)Cn1nnc2ccccc21 (configuration not stated),4% (active)
9,Cc1cc(C)nc(SCc2nnc(SCC(=O)Nc3nc(-c4ccccc4)cs3)n2-c2ccccc2)n1,-19%
10,C[n+]1ccccc1/C=C/c1ccc(C#N)cc1,6% (active)
11,CC(C)CC1C(C#N)=C(N)Oc2n[nH]c(-c3cccs3)c21 (configuration not stated),-16%
12,O=[N+]([O-])c1cccnc1Sc1n[nH]c(-c2ccc(Cl)cc2)n1,-14%
13,O=C(NC1CCCC1)C(c1ccncc1)N(Cc1ccccc1F)C(=O)c1csnn1 (configuration not stated),-1%
14,Cc1cccc(OCC(=O)NC2CCCc3ccccc32)c1C (configuration not stated),-11%
15,CCOc1ccc(-c2c(=O)n(O)c3ccccc3[n+]2[O-])cc1,74% (active)
16,CC(C)OC(=O)C1CC(C)(O)C(=O)C(C(=O)OC(C)C)C1c1ccc([N+](=O)[O-])cc1 (configuration not stated),-22%
17,CCOc1ccccc1Nc1nc(-c2sc(C)nc2C)cs1,-9%
18,CC(=O)OCC1O[C@@H](O[C@@H]2C[C@H]3C(C)(C)[C@H](OC(C)=O)CC[C@]3(C)[C@H]3CC[C@]45C[C@]4(CC[C@H]5[C@@H](C)C[C@@H](O)[C@H](O)C(C)(C)O)[C@@]32C)[C@H](O)[C@@H](O)[C@@H]1O (some centres not stated),12% (active)
19,CC(NC(=O)CCCn1cc([N+](=O)[O-])cn1)c1ccccc1 (configuration not stated),-14%
20,COC(=O)CSc1nnc(COc2ccc3ccccc3c2)o1,-10%
21,CC[C@@H](C(=O)[C@@H](C)[C@@H](O)[C@H](C)CCc1ccc(C)c(O)c1C(=O)O)[C@H]1O[C@](CC)([C@H]2CC[C@](O)(CC)[C@H](C)O2)C[C@@H]1C,93% (active)
22,COc1cc(/C=C2/C(=O)NN(c3ccc(Cl)c(Cl)c3)C2=O)cc([N+](=O)[O-])c1O,-1%
23,CC(=O)c1sc(-c2ccc(F)cc2)cc1NS(=O)(=O)c1ccc(C)cc1,-14%
24,CCC(C)n1c(=S)[nH]c2ccccc2c1=O (configuration not stated),14% (active)
25,CCC(=O)NC(c1cccs1)c1ccc2cccnc2c1O (configuration not stated),-8%

row,Compound,"activity increase over dofetilide control, less the hit threshold"
1,Nc1nonc1C(=O)N1CCCC1,-9%
2,CSC(=S)N/N=C/c1ccc(Br)cc1,46% (active)
3,CCCCCOc1ccc(C2C(C(C)=O)=C(C)Nc3ncnn32)cc1OC (configuration not stated),-11%
4,CCN1CCN(C(=O)c2ccc(Cn3c(=O)[nH]c4cc(OC)c(OC)cc4c3=O)cc2)CC1,-17%
5,O=C(CCCOc1ccc(Cl)cc1Cl)Nc1ccccc1C(=O)O,3% (active)
6,COc1ccc(-c2csc(NC(=S)NC(=O)c3cccs3)n2)cc1Br,6% (active)
7,O=C(c1cccs1)N1CCN=C1SCc1ccccc1,-20%
8,CSc1nsc(SCC(=O)Nc2ccccc2C(=O)O)n1,2% (active)
9,CCCCOc1ccc(CC(=O)NCC(=O)O)cc1,-17%
10,COc1ccc(C(=O)CC(=O)C(=O)Nc2ccccc2C(F)(F)F)cc1,13% (active)
11,COc1cc(OC)c(C2=NOC(C(=O)Nc3ccc4c(c3)OCO4)C2)cc1Cl (configuration not stated),-21%
12,C/C(=C/CCC(C)C1CCC2(C)C3CCC4C(C)(C)C(=O)CCC4(C)C3=CCC12C)C(=O)O (configuration not stated),15% (active)
13,Cc1ccc(-n2ccc(=O)c(C(=O)Nc3ccc(S(=O)(=O)Nc4nccs4)cc3)n2)cc1,-3%
14,COc1cc(NC(=O)CSc2ncnc3sc4c(c23)CCC(C)C4)c(C(=O)O)cc1OC (configuration not stated),94% (active)
15,Cn1c(=S)[nH]c2scc(-c3cccs3)c2c1=O,60% (active)
16,O=C(Cc1cccs1)Nn1c(Cc2cccs2)nc2ccccc2c1=O,-7%
17,Oc1c(Br)cc(Br)cc1CNc1cccc2cccnc12,-19%
18,O=c1[nH]c2ccccc2nc1C(F)(F)C(F)F,-11%
19,C=C(C)CNC(=S)NN=C1c2ccccc2-c2ccccc21,15% (active)
20,FC(F)c1nnc2c(Cl)cc(C(F)(F)F)cn12,-11%
21,CNc1nc(N)nc(OC(C(F)(F)F)C(F)(F)F)n1,-24%
22,Oc1c(Cl)cc(Cl)cc1/C=N/c1ncn[nH]1,15% (active)
23,COc1ccc(NC(=O)CN2C(=O)S/C(=C/c3cccn3-c3ccc(C(=O)O)cc3)C2=O)cc1,94% (active)
24,O=C(O)CSc1nc2ccccc2nc1Cc1ccccc1F,5% (active)
25,CCOc1cc(N2CCCC2)ccc1[N+](=O)[O-],-3%

row,Compound,"activity increase over dofetilide control, less the hit threshold"
1,CCOC(=O)N1CCN(C(=O)COC(=O)c2cc(Cl)c(O)c(Cl)c2)CC1,5% (active)
2,S=c1[nH]c(-c2cccs2)cn1-c1ccccc1,-5%
3,O=C(Nc1ccc(Cl)c(-c2nc3ccccc3[nH]2)c1)c1cccnc1,-43%
4,O=C(NC(=S)N1CCCc2ccccc21)c1ccccc1,-18%
5,CCOC(=O)N1CCN(C(=O)CSc2nc3c([nH]c4ccccc43)c(=O)n2CC)CC1,0%
6,Cc1ccc2c(CN3CCOCC3)cc(=O)oc2c1,-14%
7,Cc1cccc(N/C(N)=N/c2nc(C)cc(=O)[nH]2)c1,-9%
8,CC(C)Oc1cccc(C(=O)N2CCCC2)c1,-4%
9,Cc1nc2cc3sc(C)nc3cc2s1,-8%
10,S=c1nc(C2CC2)[nH]c2ccccc12,34% (active)
11,CCOc1ccc(NC(=O)c2ccc(NC(=O)CSc3nc4ccccc4c(=O)[nH]3)cc2)cc1,-17%
12,O=C(NC(=S)NCc1ccc(-c2nc3ccccc3s2)cc1)c1ccco1,-2%
13,COc1ccc(CS(=O)(=O)CC2(O)CCN(C(=O)c3cccc(C(F)(F)F)c3)CC2)cc1,-27%
14,O=[N+]([O-])c1ccc(Cl)c(/C=N/Nc2nc(N3CCOCC3)nc(N3CCOCC3)n2)c1,-18%
15,COc1ccc(NC(=O)CCN2C(=O)C3C4C=CC(C4)C3C2=O)cc1 (configuration not stated),-14%
16,CCOc1ccc(CCNC(=O)Nc2ccccc2C)cc1OCC,-12%
17,COc1cccc(C=Nc2cc(C)cc(C)c2)c1O,3% (active)
18,NC(=O)Cn1c2[n+](c3ccccc31)CC(O)CS2 (configuration not stated),-24%
19,Cc1ccc2nc(NC(=S)NC(=O)c3cccs3)sc2c1,10% (active)
20,CN(C)c1ccc(C(CNS(=O)(=O)c2ccc([N+](=O)[O-])cc2)N2CCCC2)cc1 (configuration not stated),-24%
21,CCCCC(CC)CNC(=O)Cn1c(=S)[nH]c2ncccc2c1=O (configuration not stated),-12%
22,CN(C(=O)CCc1ccccc1)c1nnc(-c2ccncc2)s1,-24%

# Source: PubChem BioAssay AID1835 (Johns Hopkins Ion Channel Center, 2009)
